In the library only some 4.7% were active in any assay of this set; here they are far more common.
VHR inh abs = blocks human VHR1 dual specificity phosphatase; P51452; recombinant VHR phosphatase, pNPP absorbance; inhibition, % at 13.3 µM; 290,000 compounds, 0.52% hits; in the data active = inhibition above about 50%
Target sequence (P51452 whole entry, looked up): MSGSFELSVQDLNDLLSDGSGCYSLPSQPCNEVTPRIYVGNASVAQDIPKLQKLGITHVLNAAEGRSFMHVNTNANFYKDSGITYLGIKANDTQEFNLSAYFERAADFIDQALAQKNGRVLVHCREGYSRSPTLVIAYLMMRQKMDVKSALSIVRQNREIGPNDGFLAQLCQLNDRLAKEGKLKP
RecA intein inh = inhibitors of M. tuberculosis RecA intein splicing; cell-free RecA intein splicing, fluorescence; inhibition, % (concentration not given with the values); 290,000 compounds, 0.75% hits; AID 2221; in the data active = inhibition above about 30%;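 note: 0% = vehicle wells and 100% = reference inhibitor control wells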
FBA Mtb inh = inhibitors of M. tuberculosis fructose-bisphosphate aldolase; 360,000 compounds, 2.3% hits; AID 588726; P9WQA3; purified M. tuberculosis FBA, fluorescence read-out; inhibition, % at 1 µM; in the data active = inhibition above about 27%;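 note: 0% = vehicle and 100% = reference inhibitor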
Target sequence (P9WQA3 whole entry, looked up): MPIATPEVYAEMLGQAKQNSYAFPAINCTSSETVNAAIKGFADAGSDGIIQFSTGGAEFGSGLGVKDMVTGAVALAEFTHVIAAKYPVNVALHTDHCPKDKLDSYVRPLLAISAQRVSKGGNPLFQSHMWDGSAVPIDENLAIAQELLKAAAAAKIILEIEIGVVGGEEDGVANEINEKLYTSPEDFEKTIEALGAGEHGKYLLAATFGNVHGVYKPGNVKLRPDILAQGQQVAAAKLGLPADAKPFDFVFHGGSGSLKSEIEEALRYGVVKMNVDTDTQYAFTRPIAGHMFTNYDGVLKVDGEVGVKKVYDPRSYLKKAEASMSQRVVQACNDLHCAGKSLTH
CCHFV vOTU inh = blocks the CCHF virus ovarian tumor domain protease; CCHFV vOTU protease, Pep-AMC fluorescence; inhibition, % at 11.5 µM; 370,000 compounds, 0.55% hits; AID 651958; note: 0% = vehicle wells with enzyme and 100% = no enzyme wells
SARS 3CLpro inh = SARS-CoV 3CLpro protease inhibition | 290,000 compounds, 0.14% hits | recombinant SARS-CoV 3CLpro, quenched FRET peptide cleavage | AID 1706 | inhibition, % at 6 µM; in the data active = inhibition above about 12%
GDH-TPI inh = counter-screen for M. tuberculosis FBA inhibitors: GDH-TPI coupled enzymes | GDH-TPI coupled enzyme counterscreen, NADH absorbance | inhibition, % at 4.8 µM | 360,000 compounds, 1.2% hits | AID 588335;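 note: 0% = DMSO wells and 100% = wells lacking the enzyme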
Numbers without * were called inactive; i = inactive; nt = no result given; + = active, no number. Cut-off read from the data, not from the text of the source, unless noted: active = inhibition above about 30%; inactive = the rest.

SMILES | VHR inh abs | RecA intein inh | FBA Mtb inh | CCHFV vOTU inh | SARS 3CLpro inh | GDH-TPI inh
Cc1ccsc1C(=O)N(CC(C)C)c1c(N)n(Cc2ccccc2)c(=O)[nH]c1=O | 10.5 | -0.8 | 5.4 | 0.4 | -0.1 | -8.4
O=C(NCCCN1CCOCC1)c1sc2cc([N+](=O)[O-])ccc2c1Cl | 45.6 | 0.2 | 53.9* | nt | 3.1 | 3.7
Cc1csc(NC(=O)C(NC(=O)c2ccccc2F)C(C)C)n1 (stereo unspecified) | 1.7 | 6.3 | 6.3 | -14.6 | 0.9 | -1.9
CC(OC(=O)/C=C/c1ccccc1)C(=O)Nc1cccc(C#N)c1 (stereo unspecified) | nt | -1.7 | 1.0 | 23.4 | nt | 0.7
COc1ccc(-c2c(NC(=O)c3ccco3)oc3ccccc3c2=O)cc1 | 1.8 | -4.3 | 1.0 | 11.2 | 4.0 | 40.2*
O=C(NCCCl)NNc1c(Cl)cc(Cl)cc1Cl | -8.7 | 3.7 | -3.7 | 7.3 | -0.1 | 2.2
N#Cc1cnn2ccc(-c3ccc4c(c3)CCC4)nc12 | 10.6 | -2.1 | 141.3* | -193.2 | 2.9 | 12.6
O=C(NCCc1nc2ccccc2[nH]1)/C(=C/c1ccco1)NC(=O)c1ccc(Br)o1 | -9.7 | 2.7 | -2.2 | 0.9 | 2.5 | 33.5*
CC(=O)c1ccc2c(c1)C1C=CCC1C(C(=O)O)N2 (stereo unspecified) | 13.9 | nt | -14.1 | 49.8* | 2.2 | 8.2
Cc1cc(C(O)c2ncc(-c3ccc(Oc4ccccc4)cc3)[nH]2)ccc1F (stereo unspecified) | nt | nt | -1.7 | 20.7 | nt | 3.6
CN(C)S(=O)(=O)c1cccc(NC(=O)c2c[nH]c3ccccc23)c1 | -13.7 | -4.6 | 77.8* | -11.8 | 1.7 | -2.3
O=C(N/N=C/c1cccc2ccccc12)c1cccc(F)c1 | 19.2 | 3.0 | -2.1 | 4.2 | 0.2 | 34.0*
Cc1ccc(C)c(Cn2nc(-c3ccccc3)ccc2=O)c1 | 52.6* | 14.7 | 1.8 | 19.1 | 5.5 | 10.0
O=C(NC1CC1)c1cc2c(s1)-c1ccccc1OC2 | -6.0 | -19.7 | + | -298.3 | -3.2 | 23.2
COc1ccccc1NC(=O)N(Cc1cc2cc(OC)c(OC)cc2[nH]c1=O)CC1CCCO1 (stereo unspecified) | 10.5 | -3.2 | 19.4 | 6.0 | 1.1 | 34.3*
COc1ccc(S(=O)(=O)N2CCCCC2)cc1NC(=O)c1ccc(N2CCCC2=O)cc1 | nt | nt | -1.6 | 1.9 | nt | 4.6
Cc1[nH]n(-c2ccc([N+](=O)[O-])cc2)c(=O)c1C=NCCN1CCN(C(=O)c2cccc(F)c2)CC1 | 22.8 | 0.0 | -2.3 | -6.0 | 1.5 | 33.6*
COc1cc(OC)c(NC(=O)c2ccc3c(SCC(=O)O)c4c(nc3c2)CCCC4)cc1Cl | 10.6 | 3.5 | 0.6 | 17.1 | 6.2 | 5.6
COC(=O)c1nc(-c2ccccc2)oc1N1CCOCC1 | 9.4 | nt | 146.0* | -14.4 | -1.6 | 0.9
O=C(O)c1ccc(Nc2nc(-c3ccccc3)nc3ccccc23)cc1 | -6.7 | 2.9 | 8.4 | 27.4 | 1.4 | 46.6*
CC(C)(OC1OC(CO)C(O)C(O)C1O)[C@H]1Oc2ccc3ccc(=O)oc3c2[C@H]1O (stereo partly specified) | 12.4 | 0.5 | 117.3* | -31.8 | -6.9 | 28.1
C/C(=N/NC(N)=S)c1cc2ccc(O)cc2oc1=O | -9.2 | i | 128.9* | -226.5 | 2.7 | -3.8
COCCn1c(N)c(C(=O)Nc2sc3c(c2C(=O)OC)CCCC3)c2nc3ccccc3nc21 | -9.5 | nt | 0.9 | -1.2 | -5.3 | 6.3
CCCNC(=O)N1CC[C@H]2[C@@H]1c1cc(-c3ccc(F)cc3)ccc1N(C)[C@H]2CO | nt | nt | nt | -4.9 | nt | nt
Cc1cc(O)c(C(C)C)cc1N=Cc1ccc(N(C)C)cc1 | nt | nt | -0.7 | 19.3 | nt | 46.5*
SMILES | VHR inh abs | RecA intein inh | FBA Mtb inh | CCHFV vOTU inh | SARS 3CLpro inh | GDH-TPI inh
Cc1ccc(-c2nc(C#N)c(N3CCCCC3)o2)cc1 | 17.0 | 2.9 | 137.1* | -30.9 | -3.0 | 13.9
O=[N+]([O-])C(/C=C(\Cl)[N+](=O)[O-])=C1N(Cc2ccc(Cl)nc2)CCN1Cc1ccc(Cl)nc1 | 22.8 | 61.5* | -14.5 | -6.2 | -2.6 | 18.3
COCCn1c(=NC(=O)c2cc3ccccc3oc2=O)sc2cc(S(N)(=O)=O)ccc21 | 11.3 | -2.0 | 1.9 | 0.5 | 2.0 | 49.3*
N#CC1=C(N)C(C#N)(C#N)C(c2cccnc2)C2CC(c3ccccc3)CC=C12 (stereo unspecified) | 13.9 | 16.8 | -0.4 | nt | -8.0 | 0.0
CN(C(=O)CN1C(=O)S/C(=C\c2ccc(Cl)cc2)C1=O)C1CCS(=O)(=O)C1 (stereo unspecified) | 16.0 | -1.1 | 4.8 | -10.5 | -2.8 | 38.3*
C=CCn1c(NCc2cc(C)ccc2O)nc2ccccc21 | 50.3* | 2.8 | -2.9 | 12.2 | -2.5 | 11.5
COc1ccc(NC(=O)c2sc3nc(-c4cccnc4)ccc3c2N)cc1OC | 24.9 | -10.4 | -1.1 | -2.6 | -9.0 | 43.5*
Oc1cccc(/C=N/Nc2ncnc3c2ncn3Cc2ccccc2)c1 | 1.7 | 2.1 | 2.0 | 27.5 | -2.2 | 36.7*
CCn1c(-c2ccc[nH]c2=O)nc2ccccc21 | 31.7 | -3.1 | 134.1* | -52.5 | 2.1 | 4.4
CCOC(=O)C1=C(C(=O)OCC)C2N(Cc3ccc(Br)cc3)c3ccccc3[C@@]23C[C@@H](C(=O)OC)N(S(=O)(=O)c2ccc(F)cc2)C3=N1 (stereo partly specified) | nt | nt | nt | 1.9 | nt | nt
Cn1c(-c2ccsc2)c(-c2cccs2)c2cc(-c3ccc4cc[nH]c4c3)ccc21 | nt | nt | 5.5 | -2.7 | nt | 35.2*
O=C(CSc1nc2ccccc2nc1SCC(=O)N1CCCCC1)N1CCCCC1 | 8.1 | 0.2 | 4.8 | 4.5 | 0.8 | 19.4
CC(C)(C)NC(=O)C[C@H]1C[C@H](C(=O)N2CCCCC2)[C@@]2(C)c3[nH]c4cc(-c5ccco5)ccc4c3CCN2C1=O | nt | nt | 20.6 | -8.3 | nt | 3.3
CN(C)/C=C1\N=C(c2ccccc2)OC1=O | 7.8 | -1.8 | -3.3 | 23.7 | 1.5 | 34.6*
O=C(NNC(=O)c1ccc(Br)o1)c1csc(N2CCOCC2)n1 | nt | nt | 0.6 | 1.7 | nt | 13.6
O=C1N2Cc3ccccc3C2CS(=O)(=O)N1C1CCCC1 (stereo unspecified) | nt | nt | nt | 10.3 | nt | nt
COCCN(C(=O)COC(=O)CCC(=O)c1ccc(Cl)cc1)c1c(N)n(Cc2ccccc2)c(=O)[nH]c1=O | 19.2 | 2.7 | 0.1 | -6.2 | -1.1 | 5.3
COC(=O)c1ccc(COc2cccc(C)c2C)cc1 | 16.9 | -5.8 | 8.9 | 19.0 | -3.3 | -1.6
COc1ccc(-c2csc(C)n2)cc1 | 24.7 | 0.2 | 1.6 | 0.3 | 4.5 | -2.3
N#Cc1nc(-c2ccccc2)oc1N1CCCCC1 | 4.3 | -0.8 | + | nt | -3.2 | 23.1
Cc1nc2ccccc2[nH]c1=O | -14.2 | 0.2 | 5.7 | 11.5 | -4.8 | 2.6
CC(C)[C@H](CO)Nc1nc(Nc2ccc(Cl)c(C(=O)O)c2)c2ncn(C(C)C)c2n1 | 11.2 | -0.8 | 2.6 | 13.7 | nt | 8.3
COC(=O)C1=C(C)N(C)C(=NCc2ccc(C(F)(F)F)cc2)NC1c1cccc(F)c1 (stereo unspecified) | nt | nt | nt | 8.5 | nt | nt
COCc1nc(-c2ccc(-c3ccccc3)nc2OC)no1 | 11.8 | 1.2 | 3.6 | -5.3 | 2.3 | 11.6
Cc1cc([N+](=O)[O-])nn1Cc1ccc(C(=O)N/N=C/c2ccc(F)cc2)cc1 | 13.1 | 1.7 | 0.8 | -6.3 | -1.7 | -5.4
O=C1CCN(Cc2ccc(O)cc2)CCN1CCO | 16.6 | -3.1 | 0.8 | 9.0 | -3.9 | 34.4*
N=c1n(Cc2ccc(Cl)cc2)c2ccccc2n1CC(O)COc1ccccc1 (stereo unspecified) | 21.9 | 13.5 | 0.8 | 16.4 | 4.2 | -2.9
N=c1c(C(=O)NCc2ccco2)cc2c(=O)n3ccccc3nc2n1CC1CCCO1 (stereo unspecified) | nt | -141.0 | + | -32.0 | -5.6 | 19.8
O=C(NCc1cccs1)c1cc2c(s1)-c1ccccc1OC2 | 12.1 | -18.7 | + | -291.3 | 1.1 | 21.6

Bioassay records from PubChem BioAssay.
